These results are taken from PubChem BioAssay (NCI).

Compounds without any hit were thinned out: in the full panel of roughly 83,000, 20% have a hit.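 Each cell line was grown in a 96-well plate and treated with one concentration of compound for 48 hours. Values below 10 were considered active.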 Values without a mark were called inactive. Active and inactive are the calls of the source.

Test in all cases: NCI-60 one-dose screen, 48 h (100 = growth as untreated, 0 = no growth, -100 = all killed)
One test concerns HCT-15 colon. The following applies: 10 µM unless noted.
In another test the test system is HT29 colon. The following applies: 10 µM unless noted.
The subject of another test is SNB-19 CNS. Particulars: 10 µM unless noted.
The next test has as its system U251 CNS. Particulars: 10 µM unless noted.
Another test concerns PC-3 prostate. The following applies: 10 µM unless noted.
Another test deals with SK-MEL-5 melanoma. Particulars: 10 µM unless noted.
The next test has as its system UACC-62 melanoma. The following applies: 10 µM unless noted.
A further test relates to LOX IMVI melanoma. The following applies: 10 µM unless noted.
A further test has as its system SK-MEL-28 melanoma. The following applies: 10 µM unless noted.
The test system of a further test is SK-MEL-2 melanoma. The following applies: 10 µM unless noted.
In a further test the test system is EKVX NSCLC. The following applies: 10 µM unless noted.
Another test relates to SN12C renal. The following applies: 10 µM unless noted.
The subject of a further test is UO-31 renal. The following applies: 10 µM unless noted.
Another test relates to TK-10 renal. Particulars: 10 µM unless noted.
The test system of another test is ACHN renal. The following applies: 10 µM unless noted.
In a further test the test system is CAKI-1 renal. The following applies: 10 µM.
The test system of a further test is A498 renal. Particulars: 10 µM unless noted.
The next test has as its system CCRF-CEM leukemia. The following applies: 10 µM unless noted.
In another test the test system is MOLT-4 leukemia. The following applies: 10 µM unless noted.

For `COc1cc2cc(Oc3ccc(NC(=O)c4cccc(C(F)(F)F)c4)cc3)c(C)nc2cc1OCCN(C)C`, the growth in the test with HCT-15 colon is -8.74% (active); with HT29 colon it was 27.5%; in the test with SNB-19 CNS it was 94.2%; with U251 CNS, 63.4%; in the test on PC-3 prostate, 74.2%; with SK-MEL-5 melanoma, -7.47% (active). In addition, the growth in the test with UACC-62 melanoma is 89.4%; with LOX IMVI melanoma, -81.3% (active); in the test with SK-MEL-28 melanoma it was 72.2%; with SK-MEL-2 melanoma, 108%; in the test with EKVX NSCLC, 83%; with SN12C renal it was 84.1%. For the same compound, the growth in the test on UO-31 renal is 84%; in the test with TK-10 renal, 98%; in the test with ACHN renal it was 86.6%; with CAKI-1 renal, 75.2%; in the test with A498 renal it was 100%; with CCRF-CEM leukemia, 41%. For the same compound, the growth with MOLT-4 leukemia was 67.1%.
As to `COc1cc(/C=N/n2cnc3oc(-c4ccccc4)cc3c2=N)cc(CN2CCCCC2)c1O`, the growth in the test on HCT-15 colon was -79.8% (active); in the test with HT29 colon, -14.1% (active); with SNB-19 CNS, -41.3% (active); with U251 CNS it was -66.5% (active); in the test on PC-3 prostate, -31% (active); in the test with SK-MEL-5 melanoma, -89.7% (active). Moreover, the growth with UACC-62 melanoma is -74.8% (active); with LOX IMVI melanoma it was -86.6% (active); with SK-MEL-28 melanoma it was -85.8% (active); in the test on SK-MEL-2 melanoma, -38.5% (active); with EKVX NSCLC it was -22.7% (active); in the test on SN12C renal, -78.8% (active). Also, the growth with UO-31 renal is -91.6% (active); in the test with TK-10 renal, -82.5% (active); in the test with ACHN renal, -97.7% (active); with CAKI-1 renal it was -94.2% (active); with A498 renal it was 15%; in the test on CCRF-CEM leukemia it was -6.9% (active). In addition, in the test on MOLT-4 leukemia, the growth was 2% (active).
Consider `CC1COc2c(N3CCN(C)CC3)c(F)cc3c(=O)c(C(=O)N/N=C/c4cc[nH]c4)cn1c23` (configuration not stated), for which the growth in the test on HCT-15 colon was 47.1%; in the test with HT29 colon it was 14.6%; in the test on SNB-19 CNS, 9.01% (active); with U251 CNS it was -41.6% (active); with PC-3 prostate it was 27.9%; in the test on SK-MEL-5 melanoma, 25.3%. Also, the growth in the test on UACC-62 melanoma is 76%; with LOX IMVI melanoma, -88.5% (active); in the test with SK-MEL-28 melanoma it was 57.3%; with SK-MEL-2 melanoma it was 83.5%; in the test on EKVX NSCLC, 33.3%; with SN12C renal, 49.3%. Moreover, the growth is 54% in the test with UO-31 renal; 87.8% with TK-10 renal; 43.8% in the test with ACHN renal; 47.6% with CAKI-1 renal; 40.6% with A498 renal; -35.9% (active) in the test on CCRF-CEM leukemia. The growth with MOLT-4 leukemia is 9.4% (active).
For the compound `O=C(/C=C1\C=CN(CCCCF)c2ccccc21)n1ccc2ccccc21`, the growth was 102% in the test on HCT-15 colon; 107% with HT29 colon; 105% with SNB-19 CNS; 105% in the test on U251 CNS; 103% in the test with PC-3 prostate; 98.8% in the test with SK-MEL-5 melanoma. The growth was 89.2% with UACC-62 melanoma; 106% in the test on LOX IMVI melanoma; 108% in the test on SK-MEL-28 melanoma; 103% with SK-MEL-2 melanoma; 90.7% with EKVX NSCLC; 94.6% in the test with SN12C renal. Moreover, the growth in the test on UO-31 renal is 74.2%; in the test with ACHN renal, 97.6%; in the test with CAKI-1 renal it was 87.5%; in the test with CCRF-CEM leukemia, 96.4%; with MOLT-4 leukemia, 105%.
With `O=C(CCCCCCN1CC(=O)N2[C@@H](c3cccc(Br)c3)c3[nH]c4ccccc4c3C[C@H]2C1=O)NO`, the growth was 68.7% in the test with HCT-15 colon; 14.8% with HT29 colon; 38% in the test with SNB-19 CNS; 25% in the test with U251 CNS; 32.8% with PC-3 prostate; 15.2% in the test on SK-MEL-5 melanoma. Besides, the growth was 1.57% (active) in the test on UACC-62 melanoma; -59.8% (active) with LOX IMVI melanoma; 26.6% in the test with SK-MEL-28 melanoma; 33.5% in the test on SK-MEL-2 melanoma; 54.8% in the test on EKVX NSCLC; 44.7% in the test on SN12C renal. The growth in the test on UO-31 renal is 46.2%; in the test with TK-10 renal, 28.1%; with ACHN renal, 73.4%; in the test on CAKI-1 renal, 23.1%; in the test with CCRF-CEM leukemia it was 14.9%; in the test on MOLT-4 leukemia, 12.4%.
For the compound `O=[N+]([O-])c1ccc(-c2nnc(SCc3ccc(O)c4ncccc34)n2-c2ccccc2)cc1`, the growth in the test with HCT-15 colon is 19.2%; in the test on HT29 colon, 65.8%; with SNB-19 CNS it was 14.4%; with U251 CNS, 14%; in the test on PC-3 prostate, 21%; with SK-MEL-5 melanoma, 1.12% (active). Also, the growth in the test on UACC-62 melanoma was 27.7%; in the test with LOX IMVI melanoma, -19.9% (active); in the test on SK-MEL-28 melanoma, 43.4%; in the test with SK-MEL-2 melanoma, 13.8%; with EKVX NSCLC, 40.5%; in the test with SN12C renal, 9.69% (active). For the same compound, the growth with UO-31 renal is 7.34% (active); in the test with TK-10 renal it was 79.3%; in the test with ACHN renal it was 29.3%; in the test on CAKI-1 renal, 30.1%; in the test on A498 renal, 70.8%; with CCRF-CEM leukemia it was 21%. For the same compound, the growth in the test on MOLT-4 leukemia is 43.2%.
As for `CCN1C(=O)N(CC)C2SC(N/N=C/c3cccs3)=NC21` (configuration not stated), the growth with HCT-15 colon is 14.8%; with HT29 colon it was 1.59% (active); in the test on SNB-19 CNS it was 25.9%; in the test on U251 CNS, 10.2%; with PC-3 prostate, 28.4%; in the test on SK-MEL-5 melanoma, -5.21% (active). The growth in the test with UACC-62 melanoma was 36.7%; in the test on LOX IMVI melanoma, 8.77% (active); in the test on SK-MEL-28 melanoma, 54.2%; in the test on SK-MEL-2 melanoma, 13.5%; in the test on SN12C renal, 29.9%; in the test on UO-31 renal it was 53.4%. The growth was 84.5% in the test with TK-10 renal; 32.9% with ACHN renal; 27.1% in the test on CAKI-1 renal; -23% (active) in the test with A498 renal; 17.8% with CCRF-CEM leukemia; 13.3% with MOLT-4 leukemia.
As for `COc1cc(CNC(=O)Cc2ccccc2[N+](=O)[O-])ccc1OCC(=O)NO`, the growth in the test with HCT-15 colon was 105%; with HT29 colon it was 110%; in the test on SNB-19 CNS it was 98.7%; with U251 CNS, 106%; with PC-3 prostate, 95.9%; in the test with SK-MEL-5 melanoma, 103%. Moreover, the growth in the test with UACC-62 melanoma was 92.7%; in the test on LOX IMVI melanoma, 100%; in the test with SK-MEL-28 melanoma, 109%; in the test with SK-MEL-2 melanoma, 104%; with EKVX NSCLC it was 100%; in the test on SN12C renal, 99.5%. Also, the growth in the test with UO-31 renal is 83.1%; in the test on TK-10 renal, 122%; with ACHN renal, 103%; in the test with CAKI-1 renal it was 90.4%; in the test with CCRF-CEM leukemia, 102%; with MOLT-4 leukemia, 107%.
